Hits are enriched below; roughly 1.5% of the tested compounds scored in any of these assays.
WRN helicase inh: inhibitors of human WRN helicase | Q14191 | WRN helicase unwinding, fluorescent forked duplex, kinetic | Potency, µM (series often up to 114 µM), for the others: at the highest dose activity change, negative = inhibition, actives largely listed as inhibitors | hit rate 0.46% among 360,000; further: potency means the concentration at half of the fitted maximal effect; nearly all actives have a fitted effect of over 55% in size
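Kinetic fluorescence helicase assay: unwinding of a quenched forked DNA duplex (100 nM final) with 2 mM ATP final raises red fluorescence (525/598 nm). Compounds sat 15 min at room temperature with 20 nM WRN beforehand.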
PI5P4Ka inh: blocks human PI5P4K alpha kinase activity; AID 652105; max response, %; PI5P4Kalpha enzyme, ADP-Glo luminescence, 60 min; hits give low values; hit rate 1.2% among 330,000; P48426; active means max response of -50% or lower; inconclusive means between -30% and -50%; inactive means -30% or higher; further: value at the top dose of about 77 µM
Target sequence (P48426 whole entry, looked up): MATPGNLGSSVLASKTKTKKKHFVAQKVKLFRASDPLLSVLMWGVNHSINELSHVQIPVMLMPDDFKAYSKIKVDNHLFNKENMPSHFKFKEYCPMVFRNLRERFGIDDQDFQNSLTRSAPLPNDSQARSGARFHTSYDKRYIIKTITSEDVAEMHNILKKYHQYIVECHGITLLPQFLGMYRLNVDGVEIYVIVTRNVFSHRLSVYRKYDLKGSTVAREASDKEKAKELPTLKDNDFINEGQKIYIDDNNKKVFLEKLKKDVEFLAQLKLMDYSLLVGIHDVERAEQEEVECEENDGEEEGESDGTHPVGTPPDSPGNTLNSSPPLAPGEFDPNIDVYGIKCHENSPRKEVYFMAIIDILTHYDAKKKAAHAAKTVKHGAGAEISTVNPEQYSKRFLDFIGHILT
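PI5P4Kalpha ADP-Glo assay; 5 microM ATP final; 60 min RT reaction; HEPES pH 7.4/EGTA/CHAPS, 5% DMSO; controls lacking substrate or enzyme; luminescent end-point.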
FEN1 inh: human FEN1 inhibition; P39748; Recombinant FEN1 flap cleavage, fluorescence, 15 min; Potency, µM (doses to about 114 µM), for the others: top-dose activity change, negative = inhibition, most hits filed as inhibitors; hit rate 0.35% among 390,000; AID 588795; further: potency means the concentration at half of the fitted maximal effect; nearly all actives have a fitted effect of over 65% in size
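FEN1 at 10 nM, compound pretreatment for 15 min (room temperature), 50 nM final substrate to initiate; endpoint reads at 0 and 15 min; DMSO-only plates used as vehicle background.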
RECQ1 inh: inhibitors of human RECQ1 DNA helicase. RECQ1 DNA unwinding, red fluorescence kinetic read. hit rate 0.54% among 240,000. P46063. Potency, µM (doses to about 57.3 µM), inactives show top-dose activity, negative = inhibition, usual class: inhibitors;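 further: potency means the concentration at half of the fitted maximal effect; plate controls were vehicle for no effect and no enzyme for full effect; nearly all actives have a fitted effect of over 30% in size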
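50 nM RECQ1T1 preincubated 15 min with compound in Tris pH 8.0 buffer with MgCl2, DTT, Tween-20 and 2.5 ug/ml poly(dI-dC); started with 200 nM TAMRA/BHQ-2 forked duplex and 2 mM ATP. Unwinding read as fluorescence (525/598 nm), two reads 2 h apart.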
BLM inh: Bloom syndrome helicase (human) inhibition; P54132; recombinant BLM DNA unwinding, fluorescence dequenching; Potency, µM (series often up to 56.1 µM), without a hit: at the highest dose activity change, negative = inhibition, hits mostly inhibitors; hit rate 0.2% among 350,000; AID 2528;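 further: potency means the concentration at half of the fitted maximal effect; plate controls were vehicle for no effect and no enzyme for full effect; nearly all actives have a fitted effect of over 35% in size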
APEX1 inh: APE1 (human) endonuclease inhibition; P27695; recombinant APE1, TAMRA/BHQ-2 abasic DNA cleavage fluorescence; Potency, µM (titrated, usually from 65.8 µM), without a hit: at the highest dose activity change, negative = inhibition, most hits filed as inhibitors; hit rate 0.35% among 350,000;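 further: potency means the concentration at half of the fitted maximal effect; plate controls were vehicle for no effect and reference inhibitor for full effect; nearly all actives have a fitted effect of over 55% in size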
Target sequence (P27695 whole entry, looked up): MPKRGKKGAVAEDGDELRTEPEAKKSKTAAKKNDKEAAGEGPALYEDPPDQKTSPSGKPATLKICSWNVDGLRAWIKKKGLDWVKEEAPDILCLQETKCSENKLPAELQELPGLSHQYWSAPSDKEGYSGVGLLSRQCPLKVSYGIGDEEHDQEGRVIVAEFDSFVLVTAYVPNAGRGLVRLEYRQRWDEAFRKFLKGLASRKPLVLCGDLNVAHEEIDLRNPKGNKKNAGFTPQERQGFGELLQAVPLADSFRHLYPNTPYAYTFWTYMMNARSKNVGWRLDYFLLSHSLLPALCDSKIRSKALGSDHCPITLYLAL
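Substrate: short duplex with […] THF abasic site, 5'-TAMRA and 3'-BHQ-2, 50 nM final. APE1 at 0.75 nM, preincubated 15 min RT with compound. Fluorescence increase from first to third read measured activity.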
* hit, by the source's call; i = inactive; ? = inconclusive; . = not tested or not shown; ! = repeats disagree; [ ] = dose if it differs, or a comment. Unless noted, the call rests on the fitted dose curve; in most records, active means well fitted curve in the direction sought with a large enough effect; inconclusive means small, poorly fitted or top-dose-only effect, or another doubt; inactive means no such curve, though single readings can be large; an effect the other way counts as inactive or inconclusive. Unless noted, on the % scale 0 is the no-effect control and ±100 the full control effect.

SMILES	WRN helicase inh	PI5P4Ka inh	FEN1 inh	RECQ1 inh	BLM inh	APEX1 inh
Cc1ccc(C(c2sc3nc(C)nn3c2O)N2CCOCC2)cc1 (configuration not stated)	6%	6	?	i	0%	1%
CCOC(=O)c1c(-n2c(C)cc(C=C3C(=O)NC(=S)NC3=O)c2C)sc2c1CCCC2	56µM*	-63*	?	?	?	-12%
O=C1NC(=O)N(c2ccccc2)C(=O)/C1=C/c1ccoc1	?	?	?	-22%	-8%	?
CC(=O)NCC(N)C(=O)c1ccc(Cl)c(Cl)c1 (configuration not stated)	.	.	-6%	.	.	.
Cc1cc(C)cc(N2C(=O)NC(=O)/C(=C\c3cccn3-c3ccc(Cl)cc3)C2=O)c1	-12%[57.1 µM]	?	1%	3%	3%	0%
Cc1cc(C)cc(N2C(=O)NC(=O)/C(=C\c3cccn3-c3ccccc3)C2=O)c1	?	0	4%	-2%	-1%	1%
O=c1[nH]c(=S)[nH]c(O)c1N=Nc1ccc(S(=O)(=O)N2CCc3ccccc32)cc1	-24%[57.1 µM]	-58*	-1%	-7%	-12%	17%
CCOc1ccc(N2C(=O)NC(=O)/C(=C\c3cc(OC)c(OC)cc3[N+](=O)[O-])C2=O)cc1	?	-23	-4%	-4%	-7%	-2%
N#CSCSC#N	.	.	.	-10%	.	?
CCCCC/C=C\C[C@@H](/C=C/C=C\C/C=C\CCCC(=O)O)OO	.	.	.	12%	-2%	?
O=C1NC(=O)N(Cc2ccco2)C(=O)/C1=C/c1ccc(-c2cccc([N+](=O)[O-])c2)o1	22µM*	-80*	?	?	?	28µM*
O=C1NC(=O)N(c2ccccc2)C(=O)/C1=C/c1ccc(Sc2ccccc2)o1	45µM*	.	7%	-19%	-6%	-3%
COc1ccc(N2C(=O)/C(=C/C=C/c3ccccc3[N+](=O)[O-])C(=O)NC2=S)cc1	25µM*	-91*	?	35µM*	28µM*	15%
c1ccc(NNc2ccccc2)cc1	.	.	.	0%	.	-1%
CC(=O)O[C@H]1C[C@H]2CC[C@@H]3[C@H]4C[C@@H]([N+]5(C)CCCCC5)[C@@H](OC(C)=O)[C@]4(C)CC[C@@H]3[C@@]2(C)C[C@@H]1[N+]1(C)CCCCC1	.	.	.	21%	73%	-4%
On1ccccc1=S	4%	-100*	?	.	.	7%
Cc1cc(C)cc(OCCOc2cccc(C=C3C(=O)NC(=O)NC3=O)c2)c1	-11%	-51*	?	.	-7%	17%
CC(Cl)CCl (configuration not stated)	.	.	.	4%	.	-4%
CN=C=S	.	.	.	-5%	.	1%
COCCNC(=O)Cn1cc(/C=C2\C(=O)NC(=O)N(c3ccccc3F)C2=O)c2ccccc21	-5%	2	-2%	.	5%	-14%
O=Cc1ccc(Cl)cc1Cl	.	.	.	-11%	.	-2%
O=C1/C(=C/c2ccc(N(CCCl)CCCl)cc2)Cc2ccccc21	.	.	-16%	.	.	.
COc1ccc2c(c1)[nH]c1c(C)nccc12	8%	-5	?	3%	91%	7.9µM*!
CCc1ccc(N2C(=O)NC(=O)/C(=C/c3cccn3CCOc3ccc(C(C)CC)cc3)C2=O)cc1 (configuration not stated)	-5%[57.1 µM]	-53*	-10%	-11%	-2%	-10%
COc1ccccc1N1C(=O)NC(=O)/C(=C/c2ccc3c4c(cccc24)CC3)C1=O	?	-58*	10%	-5%	-4%	-1%
SMILES	WRN helicase inh	PI5P4Ka inh	FEN1 inh	RECQ1 inh	BLM inh	APEX1 inh
O=c1[nH]c(=S)n(-c2ccccc2)c(O)c1/C=N/N1CCCCC1c1cccnc1 (configuration not stated)	79µM*	-3	-8%	25µM*	-5%	?
CCOC(=O)CCN(SN(C)C(=O)Oc1cccc2c1OC(C)(C)C2)C(C)C	.	.	.	-6%	-4%	1%
Cc1cccc(N2C(=O)/C(=C/N3CCN(C(=O)c4ccco4)CC3)C(=O)NC2=S)c1	?	?	-11%	-15%	-3%	-2%
O=C(N/N=C/c1c(O)n(Cc2ccc(F)cc2)c(=O)[nH]c1=O)c1ccccc1O	-15%[57.1 µM]	-63*	-21%	-9%	-1%	-6%
c1ccc2c(c1)CCCC2	.	.	.	-9%	.	1%
COc1ccccc1C=C1C(=O)NC(=S)NC1=O	?	-86*	-1%	.	.	.
O=C1NC(=S)N(Cc2ccco2)C(=O)/C1=C\c1cccs1	.	.	.	7.1µM*	28µM*	3.5µM*
CCCCC(C#N)(Cn1cncn1)c1ccc(Cl)cc1 (configuration not stated)	.	.	.	-6%	-4%	-2%
C=C(C)[C@@H]1CC[C@]2(C(=O)O)CC[C@]3(C)[C@H](CCC4[C@@]5(C)CC[C@H](O)C(C)(C)[C@@H]5CC[C@]43C)[C@@H]12 (some centres not stated)	.	.	.	i	.	6%
CC(=O)[O][Hg][c]1ccccc1	.	.	.	9%	5%	26%
Cc1cc(O)c2c(c1)C(=O)C13C(=C2O)C(=O)[C@H]2[C@@H](O)[C@@H]1[C@H]1[C@H](O)[C@@H]3C(=O)C3=C(O)c4c(O)cc(C)cc4C(=O)C312 (some centres not stated)	?	-53*	?	.	.	-40%
N#CCCn1cc(C=C2C(=O)NC(=O)NC2=O)c(-c2ccccc2)n1	-10%	-19	-24%	-4%	-3%	-6%
Oc1ccc(/C=N/NP(=S)(c2ccccc2)c2ccccc2)c(O)c1O	?	-51*	?	-13%	-23%	?
CN1CCC2(CC1)C(C#N)=C(N)NC(S)=C2C#N	56µM*!	?	-23%	?	-16%	-6%
CCN1C(=O)NC(=O)/C(=C/c2cc(C)n(-c3sc(C)c(C)c3C#N)c2C)C1=O	?	?	?	-3%	?	7%
CN(C)c1ccc(/C=C2/C(=O)NC(=O)N(Cc3ccco3)C2=O)cc1	50µM*	-58*	-29%	?	-6%	28µM*
O=C(O)C(Cl)(Cl)Br	.	.	.	-9%	.	0%
O=S(=O)(O)F	.	.	.	-1%	.	4%
CCCCCCC(=O)N/N=C/c1c(O)n(CCc2ccccc2)c(=O)[nH]c1=O	-2%	?	1%	23%	-8%	4%

Bioassay records from PubChem.
